Source: PubChem (National Center for Advancing Translational Sciences (NCATS))
The list is not random: actives were taken first. Their share in the collection is about 1.4%.
KCNH2 3.1 block – blocks the human KCNH2 3.1 channel isoform | U2OS KCNH2 3.1, thallium flux FluxOr; active compounds read low | activity change, % (tested at about 1.8 µM) | actives 0.95% (n = 340,000);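 active = maximum activity change below -70%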;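 also: thallium influx rate constant from kinetic fluorescence after stimulation buffer; % is scaled to controls: 0 for no effect and ±100 for the full control effect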
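Measured as rate of thallium-driven FluxOr signal in transduced U2OS cells carrying the 3.1 channel, read kinetically for 2 min upon stimulation; values are rate constants scaled to DMSO control wells.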
EPAC2 antag – blocks human EPAC2 exchange factor | Potency, µM (titrated, usually from 114 µM), inactives show at the top dose activity, negative = inhibition, actives largely listed as inhibitors | actives 0.18% (n = 360,000) | EPAC2 GEF exchange of Rap1B-BODIPY-GDP, fluorescence; also: potency is read from the fitted curve at half-maximal effect; % is scaled to controls: 0 for no effect and ±100 for the full control effect; nearly all actives have a fitted effect of over 45% in size
Target sequence (Q8WZA2 whole entry, looked up): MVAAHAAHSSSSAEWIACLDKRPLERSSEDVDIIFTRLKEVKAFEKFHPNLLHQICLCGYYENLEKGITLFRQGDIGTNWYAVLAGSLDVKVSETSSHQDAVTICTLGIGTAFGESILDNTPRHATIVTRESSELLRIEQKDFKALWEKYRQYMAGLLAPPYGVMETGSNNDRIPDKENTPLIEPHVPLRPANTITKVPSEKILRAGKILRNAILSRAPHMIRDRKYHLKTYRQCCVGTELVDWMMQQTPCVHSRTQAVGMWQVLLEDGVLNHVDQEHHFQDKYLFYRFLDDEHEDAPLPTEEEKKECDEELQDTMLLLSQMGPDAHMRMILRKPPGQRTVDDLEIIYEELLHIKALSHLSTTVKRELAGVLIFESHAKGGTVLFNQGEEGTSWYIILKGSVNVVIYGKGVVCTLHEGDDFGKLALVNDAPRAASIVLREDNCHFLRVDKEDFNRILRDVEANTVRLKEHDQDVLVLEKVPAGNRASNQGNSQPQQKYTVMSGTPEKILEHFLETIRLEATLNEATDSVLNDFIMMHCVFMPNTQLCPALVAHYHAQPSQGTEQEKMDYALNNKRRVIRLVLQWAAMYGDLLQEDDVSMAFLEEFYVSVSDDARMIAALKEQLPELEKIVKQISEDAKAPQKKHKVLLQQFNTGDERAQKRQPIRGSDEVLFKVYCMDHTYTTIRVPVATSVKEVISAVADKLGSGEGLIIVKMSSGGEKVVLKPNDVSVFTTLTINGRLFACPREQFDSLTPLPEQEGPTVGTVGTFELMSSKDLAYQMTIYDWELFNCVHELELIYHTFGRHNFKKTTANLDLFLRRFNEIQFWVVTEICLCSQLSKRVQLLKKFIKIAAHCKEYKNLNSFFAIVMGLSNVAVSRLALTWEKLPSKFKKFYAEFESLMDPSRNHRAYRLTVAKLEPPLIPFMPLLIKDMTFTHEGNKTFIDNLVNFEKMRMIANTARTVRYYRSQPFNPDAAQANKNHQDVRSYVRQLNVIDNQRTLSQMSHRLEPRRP
EPAC1 agonist – agonists of human EPAC1; O95398; EPAC1 agonist qHTS, biochemical assay; response scale: 100% = response to 6.5 mM cAMP; Potency, µM (doses to about 154 µM), without a hit: top-dose activation, actives largely listed as activators; actives 0.073% (n = 360,000); AID 720707; also: potency is read from the fitted curve at half-maximal effect; nearly all actives have a fitted effect of over 60% in size
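Read-out is the fluorescence drop as BODIPY-GDP leaves Rap1B (480 nm excitation, 540 nm emission), recorded every 5 minutes over 30 minutes. Reactions held 100 nM EPAC1, 250 nM Rap1B–BODIPY-GDP and 50 uM GDP, with 6.5 mM cAMP setting full activation.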
EPAC1 antagonist – blocks human EPAC1 exchange factor; EPAC1 GEF assay, Rap1b-BODIPY-GDP exchange fluorescence; Potency, µM (top dose mostly 115 µM), for the others: at the highest dose activity change, negative = inhibition, hits mostly inhibitors; actives 0.14% (n = 360,000); AID 720709;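 also: potency is read from the fitted curve at half-maximal effect; plate controls were vehicle for no effect and positive control for full effect; nearly all actives have a fitted effect of over 50% in size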
EPAC2 agonist – EPAC2 (human) agonism; Q8WZA2; Potency, µM (series often up to 154 µM), without a hit: at the highest dose activation, actives largely listed as activators; actives 0.079% (n = 360,000); AID 720711; EPAC2 activation, biochemical qHTS; response scale: 100% = 6.5 mM cAMP response; also: potency is read from the fitted curve at half-maximal effect; nearly all actives have a fitted effect of over 50% in size
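Compounds were added across a concentration range to EPAC2 (100 nM), RAP1B-BODIPY-GDP (250 nM) and GDP (50 uM). After 5 min at room temperature, fluorescence was recorded at 5-min intervals for 30 min.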
KCNH2 WT inh – blocks the wildtype human KCNH2 potassium channel; AID 720551; U2OS, BacMam KCNH2, thallium flux FluxOr; active compounds read low; Q12809; actives 0.37% (n = 340,000); activity change, % at 1.84 µM;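 active = maximum activity change below -70%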; also: % is scaled to controls: 0 for no effect and ±100 for the full control effect
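U2OS cells transduced with wild-type KCNH2 virus are loaded with FluxOr dye for 45 min, and thallium flux is measured in kinetic reads before and after stimulation buffer. Rate constants are normalized to DMSO controls.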
Numbers without * were called inactive; ! = not confirmed by another sample; [ ] = another dose, or the depositor's remark. Unless noted, calls follow the shape of the dose curve; as a rule, active = well fitted curve in the direction sought with a large enough effect; inconclusive = small, poorly fitted or top-dose-only effect, or another doubt; inactive = no such curve, though single readings can be large; an effect the other way counts as inactive or inconclusive.

What do the screens show for `N#Cc1ccc(OCC(=O)N2CCN(c3ccc(C(F)(F)F)cn3)CC2)cc1`?
KCNH2 3.1 block: -92.4*; EPAC2 antag: 18.5%; EPAC1 agonist: -13.8%; EPAC1 antagonist: 4.6%; EPAC2 agonist: -5.9%; KCNH2 WT inh: -41.1

What do the screens show for `O=[N+]([O-])c1ccc(COc2ccc(CN3CCOCC3)cc2)cc1`?
KCNH2 3.1 block: -18.2; EPAC2 antag: 1.7%; EPAC1 agonist: -6.5%; EPAC1 antagonist: -4.5%; EPAC2 agonist: -0.1%; KCNH2 WT inh: 11.1

What do the screens show for `COc1ccc(C(=O)NCC(=O)N/N=C/c2cccc(OC(=O)c3ccco3)c2)cc1OC`?
KCNH2 3.1 block: -3.1; EPAC2 antag: 0.2%; EPAC1 agonist: -4.4%; EPAC1 antagonist: -11.1%; EPAC2 agonist: 5.3%; KCNH2 WT inh: -74.6*

How did Cc1c(NC2=NC3(CCCCC3)Cc3ccccc32)c(=O)n(C)n1-c1ccccc1 do in these assays?
KCNH2 3.1 block: -194.2*; EPAC2 antag: 0.3%; EPAC1 agonist: 5.7%; EPAC1 antagonist: 0.0%; EPAC2 agonist: -0.6%; KCNH2 WT inh: -171.6*

Results for CCC(=O)Oc1ccc(C(=O)Nc2ccc([N+](=O)[O-])cc2)cc1 ?
KCNH2 3.1 block: 9.3; EPAC2 antag: 5.1%; EPAC1 agonist: -2.8%; EPAC1 antagonist: 1.4%; EPAC2 agonist: -2.7%; KCNH2 WT inh: -158.9*

How did N#Cc1c(/N=C/c2ccco2)sc2c1CCC2 do in these assays?
KCNH2 3.1 block: -14.2; EPAC2 antag: 1.7%; EPAC1 agonist: 2.9%; EPAC1 antagonist: 7.1%; EPAC2 agonist: 10µM*; KCNH2 WT inh: 0.2

What do the screens show for `O=C1CCN(CCc2ccccc2)CCN1[C@H](COc1ccccc1)c1ccccc1`?
KCNH2 3.1 block: -114.7*; EPAC2 antag: -21.1%; EPAC1 agonist: -18.9%; EPAC1 antagonist: 0.6%; EPAC2 agonist: 2.6%; KCNH2 WT inh: -130.3*

What do the screens show for `CN(C/C=C/c1ccccc1)C1CCCCC1`?
EPAC2 antag: 8.9%; EPAC1 agonist: -0.3%; EPAC1 antagonist: 4.3%; EPAC2 agonist: -0.8%; KCNH2 WT inh: 0.4

Results for O=C(N/N=C/c1ccccn1)c1cc(C2CC2)[nH]n1 ?
KCNH2 3.1 block: -91.7*; EPAC2 antag: 6.3%; EPAC1 agonist: 3.2%; EPAC1 antagonist: -3.3%; EPAC2 agonist: -0.8%; KCNH2 WT inh: 14.6

What do the screens show for `CN(C)CCCNC(NC(=O)/C=C/c1ccccc1)C(Cl)(Cl)Cl` (stereo not given)?
KCNH2 3.1 block: 1.7; EPAC2 antag: 0.2%; EPAC1 agonist: -5.7%; EPAC1 antagonist: 5.3%; EPAC2 agonist: 5.9%; KCNH2 WT inh: 5.6

What do the screens show for `Cc1ccc(S(=O)(=O)N2CCN(c3ccnc4cc(Cl)ccc34)CC2)cc1C`?
KCNH2 3.1 block: 18.4; EPAC2 antag: 3.0%; EPAC1 agonist: 1.1%; EPAC1 antagonist: 11.0%; EPAC2 agonist: 5.1%; KCNH2 WT inh: 0.5

How did CSc1nnc(-c2cnccn2)n1C do in these assays?
KCNH2 3.1 block: -96.9*; EPAC2 antag: -1.5%; EPAC1 agonist: 10.4%; EPAC1 antagonist: 8.0%; EPAC2 agonist: 0.2%; KCNH2 WT inh: -14.5

Results for Clc1ccc(CN2C3=NCCN3c3ccccc32)cc1Cl ?
KCNH2 3.1 block: -75.2*; EPAC2 antag: 4.7%[57.1 µM]; EPAC1 agonist: 0.9%; EPAC1 antagonist: -1.8%; EPAC2 agonist: -0.5%; KCNH2 WT inh: 36.0

What do the screens show for `CCNc1nnc(SCC(=O)N2c3ccccc3NC(=O)CC2C)s1` (stereo not given)?
KCNH2 3.1 block: -37.1; EPAC2 antag: -0.6%; EPAC1 agonist: 6.6%; EPAC1 antagonist: -4.9%; EPAC2 agonist: 19.0%; KCNH2 WT inh: 2.2

Results for S=c1nc(Cc2ccc(Cl)cc2)[nH]c2ccccc12 ?
KCNH2 3.1 block: 2.4; EPAC2 antag: 9.8%; EPAC1 agonist: -3.1%; EPAC1 antagonist: 3.3%; EPAC2 agonist: 7.8%; KCNH2 WT inh: -150.2*

What do the screens show for `COc1ccc(/C=N/NC(=O)c2ccc3ccccc3c2)cc1OS(=O)(=O)c1ccc(NC(C)=O)cc1`?
KCNH2 3.1 block: -13.8; EPAC2 antag: 10.8%; EPAC1 agonist: 9.3%; EPAC1 antagonist: -1.7%; EPAC2 agonist: 5.8%; KCNH2 WT inh: -5.8

What do the screens show for `CC(C)C(=O)N1CCCC1(C)C(=O)Nc1ccc(-n2cccc2)cc1` (stereo not given)?
EPAC2 antag: 0.0%; EPAC1 agonist: -7.9%; EPAC1 antagonist: -4.2%; EPAC2 agonist: 2.5%

How did Cc1ccc(S(=O)(=O)N2[C@H](CC(=O)Oc3ccccc3)OC[C@@H]2C(C)C)cc1 do in these assays?
EPAC2 antag: 0.8%; EPAC1 agonist: 3.7%; EPAC1 antagonist: 1.9%; EPAC2 agonist: 12.5%

What do the screens show for `Nc1c(C(=O)N2CCCCCC2)oc2ccccc12`?
KCNH2 3.1 block: 5.7; EPAC2 antag: -17.8%; EPAC1 agonist: 8.4%; EPAC1 antagonist: -10.7%; EPAC2 agonist: 8.2%; KCNH2 WT inh: -2.2

What do the screens show for `Cc1[nH]c2ccc(C(=O)OC(C)C(=O)N(C)c3ccccc3)cc2c1C` (stereo not given)?
KCNH2 3.1 block: 18.3; EPAC2 antag: -6.9%; EPAC1 agonist: 28.2µM*; EPAC1 antagonist: -11.3%; EPAC2 agonist: -4.8%; KCNH2 WT inh: 3.4

Results for CN(C)C1=NCCN1CCC1CCCC1 ?
KCNH2 3.1 block: -108.5*; EPAC2 antag: 14.1%; EPAC1 agonist: 4.4%; EPAC1 antagonist: -6.6%; EPAC2 agonist: 10.7%; KCNH2 WT inh: 8.9

How did O=C(CN1CCCC1)Nc1ccccc1Sc1ccc(Cl)cc1 do in these assays?
KCNH2 3.1 block: -90.2*; EPAC2 antag: inconclusive; EPAC1 agonist: 19.3%; EPAC1 antagonist: -3.8%; EPAC2 agonist: 5.2%; KCNH2 WT inh: 10.2

What do the screens show for `Cc1cccc(NC(=O)C2CCCN2/C=C/C(=O)C(F)(F)F)c1C` (stereo not given)?
KCNH2 3.1 block: 0.6; EPAC2 antag: -7.8%; EPAC1 agonist: -5.6%; EPAC1 antagonist: 5.4%; EPAC2 agonist: -8.7%; KCNH2 WT inh: -2.1

What do the screens show for `CCCCC(=O)N1CCCC(c2nc(-c3cccc(OC)c3)no2)C1` (stereo not given)?
KCNH2 3.1 block: -12.3; EPAC2 antag: -14.9%; EPAC1 agonist: 12.2%; EPAC1 antagonist: 6.1%; EPAC2 agonist: 2.5%; KCNH2 WT inh: -4.4

Results for CCc1ccc(S(=O)(=O)N/N=C\c2ccc3c(c2)OCO3)cc1 ?
KCNH2 3.1 block: 12.7; EPAC2 antag: -3.2%; EPAC1 agonist: 1.8%; EPAC1 antagonist: -22.0%; EPAC2 agonist: 19.7%; KCNH2 WT inh: -6.2
